In PubChem BioAssay (NCI):
Compounds without any hit were thinned out: in the full panel of roughly 79,000, 15% have a hit. Activity calls are given as the source filed them. No stated cut-off is given here; in the data, active means growth inhibition above about 70%; inactive means the rest. Where a SMILES comes first, the peptide text is derived from it. [ ]: non-standard residue; d: D form. Phe(4-Cl) = N[CH](Cc1ccc(Cl)cc1)C(=O)O; 3Pal = N[CH](Cc1cccnc1)C(=O)O

Columns and labels:
[1] = NCI Yeast Anticancer Drug Screen. Data for the rad50 strain (AID 155);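 further: 0% = growth of vehicle-only cultures of the same strain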; conditions: S. cerevisiae rad50 strain growth inhibition, hits give high values
Procedure, shortened: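 Compounds were tested on a yeast strain with an engineered DNA damage repair alteration; the reported value is growth inhibition normalised to vehicle treatment.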

[2] = NCI Yeast Anticancer Drug Screen. Data for the mec2-1 strain (AID 157); conditions: S. cerevisiae mec2-1 strain, hits give high values
Procedure, shortened: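 Using mec2-1 yeast: add compound, measure growth, express inhibition versus vehicle-treated cultures.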

[3] = NCI Yeast Anticancer Drug Screen. Data for the sgs1 mgt1 strain (AID 161);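 further: 0% = growth of cultures given vehicle only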; conditions: S. cerevisiae sgs1 mgt1 strain, hits give high values
Procedure, shortened: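 Yeast cells carrying a defined DNA-repair defect were exposed to test compounds. Growth inhibition was measured relative to vehicle-treated controls.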

[4] = NCI Yeast Anticancer Drug Screen. Data for the cln2 rad14 strain (AID 165);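 further: 0% = growth equal to vehicle treated cultures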; conditions: S. cerevisiae cln2 rad14 strain, hits give high values
Procedure, shortened: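 Yeast strain cln2 rad14, bearing defects in cell cycle control and DNA repair, serves as the test system; values reflect growth inhibition compared with vehicle.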

[5] = NCI Yeast Anticancer Drug Screen. Data for the bub3 strain (AID 167); conditions: S. cerevisiae bub3 mutant strain, hits give high values
Procedure, shortened: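 Growth of a checkpoint-deficient yeast mutant is measured after compound exposure. Values represent inhibition relative to vehicle.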

[6] = NCI Yeast Anticancer Drug Screen. Data for the mlh1 rad18 strain (AID 175); conditions: S. cerevisiae mlh1 rad18 strain growth inhibition, hits give high values
Procedure, shortened: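 Steps: expose repair-defective yeast to compound; measure growth; express inhibition against vehicle-treated controls.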

[7] = at 5.0 µM (retest, dose inferred, filed as 0.5)
[8] = at 50.0 µM (retest, dose inferred, filed as 5.0)

Measured: growth inhibition

COc1cccc(/C=C(\NC(=O)c2ccccc2)c2nc3ccccc3s2)c1
inactive: [1]; [7] 64% | [2]; [7] 18% | [3]; [7] 53% | [4]; [7] 13% | [5]; [7] 29% | [6]; [7] 25%
active: [1]; [8] 96% | [1]; at 50.0 µM 98.3% | [2]; [8] 96% | [2]; at 50.0 µM 98.2% | [3]; [8] 97% | [3]; at 50.0 µM 98.8% | [4]; [8] 97% | [4]; at 50.0 µM 97.7% | [5]; [8] 97% | [5]; at 50.0 µM 97.4% | [6]; [8] 96% | [6]; at 50.0 µM 98.3%

O=C(O)c1c2c(c(O)c3c1CN(C1CCCCC1)CO3)OCN(C1CCCCC1)C2
active: [3]; at 50.0 µM 72.1% | [4]; at 50.0 µM 73.7% | [6]; at 50.0 µM 83.8%
inactive: [1]; [7] 8% | [1]; [8] 35% | [1]; at 50.0 µM 50.4% | [2]; [7] 3% | [2]; [8] 8% | [2]; at 50.0 µM 53.1% | [3]; [7] 4% | [3]; [8] 25% | [4]; [7] -17% | [4]; [8] 5% | [5]; [7] 2% | [5]; [8] 11% | [5]; at 50.0 µM 32.1% | [6]; [7] 0% | [6]; [8] 25%

O=[N+]([O-])/C(C(Cl)=C(Cl)Cl)=C(/Nc1ccccc1)SCc1ccccc1
active: [1]; [8] 100% | [2]; [8] 100% | [3]; [8] 99% | [4]; [8] 97% | [5]; [8] 94% | [6]; [8] 100%
inactive: [1]; [7] 32% | [1]; at 50.0 µM 12.3% | [2]; [7] 32% | [2]; at 50.0 µM 26.1% | [3]; [7] 13% | [3]; at 50.0 µM 18.9% | [4]; [7] 21% | [4]; at 50.0 µM 14.6% | [5]; [7] 28% | [5]; at 50.0 µM 43.4% | [6]; [7] 38% | [6]; at 50.0 µM 50.6%

CSc1ccc(C(=O)C(=O)c2ccc(SC)s2)s1
inactive: [1]; [7] 14% | [1]; [8] 11% | [1]; at 50.0 µM 26.6% | [2]; [7] -15% | [2]; [8] -8% | [2]; at 50.0 µM 39.5% | [3]; [7] 14% | [3]; [8] 14% | [4]; [7] 0% | [4]; [8] 37% | [5]; [7] -2% | [5]; [8] 9% | [5]; at 50.0 µM 48.7% | [6]; [7] 4% | [6]; [8] 2% | [6]; at 50.0 µM -1.7%
active: [3]; at 50.0 µM 73.8% | [4]; at 50.0 µM 76.7%

COc1ccc(C2=NN(c3ccccc3)C[N+](c3ccc(C)cc3)=N2)cc1
active: [1]; [8] 98% | [1]; at 50.0 µM 97.5% | [2]; [8] 99% | [2]; at 50.0 µM 98.2% | [3]; [8] 98% | [3]; at 50.0 µM 98.5% | [4]; [8] 98% | [4]; at 50.0 µM 97.9% | [5]; [8] 99% | [5]; at 50.0 µM 98.2% | [6]; [8] 98% | [6]; at 50.0 µM 97.8%
inactive: [1]; [7] 6% | [2]; [7] -14% | [3]; [7] -3% | [4]; [7] 12% | [5]; [7] -1% | [6]; [7] 13%

O=C(CCc1ccccc1)OCC1OC(OC(=O)CCc2ccccc2)C(OC(=O)CCc2ccccc2)C(OC(=O)CCc2ccccc2)C1OC(=O)CCc1ccccc1 (configuration not stated)
inactive: [1]; [7] 1% | [1]; [8] 4% | [1]; at 50.0 µM 25.6% | [2]; [7] 0% | [2]; [8] -2% | [2]; at 50.0 µM 21.4% | [3]; [7] -3% | [3]; [8] -22% | [3]; at 50.0 µM 19.7% | [4]; [7] 0% | [4]; [8] -1% | [4]; at 50.0 µM -0.4% | [5]; [7] 2% | [5]; [8] 1% | [5]; at 50.0 µM -6.35% | [6]; [7] -3% | [6]; [8] 3% | [6]; at 50.0 µM 45.4%

CC(=O)NC(Cc1ccc(Cl)cc1)C(=O)NC(Cc1ccc(Cl)cc1)C(=O)NC(Cc1cccnc1)C(=O)NC(CO)C(=O)NC(Cc1ccc(O)cc1)C(=O)NC(CCCN=C(N)N)C(=O)NC(CC(C)C)C(=O)NC(CCCN=C(N)N)C(=O)N1CCCC1C(=O)NC(C)C(=O)O (configuration not stated) (Ac-[Phe(4-Cl)][Phe(4-Cl)][3Pal]SYRLRPA-OH; configuration not given here)
inactive: [1]; [7] -20% | [1]; [8] -8% | [1]; at 50.0 µM 18.1% | [2]; [7] -9% | [2]; [8] -16% | [2]; at 50.0 µM 17.9% | [3]; [7] -14% | [3]; [8] 0% | [3]; at 50.0 µM 5.15% | [4]; [7] -18% | [4]; [8] -7% | [4]; at 50.0 µM 9.9% | [5]; [7] -4% | [5]; [8] 8% | [5]; at 50.0 µM 16.7% | [6]; [7] 29% | [6]; [8] -22% | [6]; at 50.0 µM 53.4%

CC(C)OC(=S)SSSC(=S)OC(C)C
active: [1]; [8] 99% | [1]; at 50.0 µM 99.5% | [2]; [8] 99% | [2]; at 50.0 µM 99.5% | [3]; [8] 98% | [3]; at 50.0 µM 99.7% | [4]; [8] 97% | [5]; [8] 99% | [5]; at 50.0 µM 99.7% | [6]; [8] 98% | [6]; at 50.0 µM 95.5%
inactive: [1]; [7] 6% | [2]; [7] 13% | [3]; [7] 9% | [4]; [7] 0% | [4]; at 50.0 µM 68.2% | [5]; [7] 6% | [6]; [7] 9%

O=C(NCCCCCN1CCC2(CCCCC2)CC1)C(c1ccccc1)C1CCCCC1 (configuration not stated)
active: [1]; [8] 99% | [1]; at 50.0 µM 99.6% | [2]; [8] 98% | [2]; at 50.0 µM 99.6% | [3]; [8] 97% | [3]; at 50.0 µM 99.7% | [4]; [8] 99% | [4]; at 50.0 µM 99.2% | [5]; [8] 100% | [5]; at 50.0 µM 99.6% | [6]; [8] 99% | [6]; at 50.0 µM 99.7%
inactive: [1]; [7] -1% | [2]; [7] -12% | [3]; [7] 0% | [4]; [7] 5% | [5]; [7] -15% | [6]; [7] 0%
